The values below come from PubChem BioAssay (NCI).

Test systems include DU-145 prostate; K-562 leukemia; MALME-3M melanoma; MDA-MB-231 breast; RXF 393 renal; SF-268 CNS; SF-295 CNS; SF-539 CNS; UACC-257 melanoma; M14 melanoma.
Holding throughout (assay): NCI-60 one-dose screen, 48 h (100 = growth as untreated, 0 = no growth, -100 = all killed)
Common to all, as to details: 10 µM unless noted

“And” between values parts separate entries of the source, which are not always exact repeats. Equal entries are not always repeated. Compounds without any hit were thinned out: in the full panel of roughly 83,000, 20% have a hit.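 Results are percent growth after 48 hours of single-concentration exposure. 100 means growth as in untreated cells, lower positive values show inhibition; negative values down to -100 show cell death.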 Some structures have more than one record in an assay (separate samples or runs), and their calls can disagree. The source made the active and inactive calls. The calls were made as follows: active = growth percent below 10; inactive = the rest.

As to `Cc1cc(-c2ccc(NS(=O)(=O)c3ccccc3)c(C)c2)ccc1NS(=O)(=O)c1ccccc1`, the growth in the experiment on DU-145 prostate was 93.8% (inactive) and 94.7% (inactive); in the experiment on K-562 leukemia, 62.7% (inactive) and 65.9% (inactive); with MALME-3M melanoma it was 79.6% (inactive) and 120% (inactive); in the experiment on MDA-MB-231 breast, 70.1% (inactive) and 74.5% (inactive); with RXF 393 renal, 70.1% (inactive) and 119% (inactive); with SF-268 CNS, 91.5% (inactive) and 106% (inactive). Further, the growth is 58.1% (inactive) and 99.4% (inactive) with SF-295 CNS; 108% (inactive) and 95.9% (inactive) with SF-539 CNS; 93.6% (inactive) and 110% (inactive) with UACC-257 melanoma.
`O=[N+]([O-])c1ccccc1N(S(=O)(=O)c1ccccc1)S(=O)(=O)c1ccccc1`: the growth in the experiment on DU-145 prostate was 118% (inactive) and 99.7% (inactive); in the experiment with K-562 leukemia, 93% (inactive) and 113% (inactive); with MALME-3M melanoma it was 120% (inactive) and 109% (inactive); in the experiment on MDA-MB-231 breast, 112% (inactive) and 96.5% (inactive); in the experiment with RXF 393 renal, 119% (inactive) and 108% (inactive); in the experiment on SF-268 CNS, 96.3% (inactive) and 95.2% (inactive). Moreover, the growth with SF-295 CNS was 108% (inactive) and 77.6% (inactive); in the experiment on SF-539 CNS, 117% (inactive) and 104% (inactive); with UACC-257 melanoma, 85.7% (inactive) and 92.4% (inactive).
Turning to `CCCCCCCCCCCCCCCc1cc(O)ccc1N`, the growth is 96.6% (inactive) and 107% (inactive) in the experiment on DU-145 prostate; 55.8% (inactive) with K-562 leukemia; 106% (inactive) and 78.2% (inactive) in the experiment on MALME-3M melanoma; 59.4% (inactive) and 71.5% (inactive) with MDA-MB-231 breast; 94.7% (inactive) in the experiment with RXF 393 renal; 77% (inactive) and 36.7% (inactive) in the experiment with SF-268 CNS. The growth with SF-295 CNS was 41.3% (inactive) and 49.7% (inactive); with SF-539 CNS, -40.5% (active) and -83.9% (active); in the experiment on UACC-257 melanoma it was 87.4% (inactive) and 71.4% (inactive).
As for `NC(=S)N/N=C(\c1ccc(Br)cc1)C1CC1`, the growth with DU-145 prostate is 96.8% (inactive) and 107% (inactive); in the experiment with K-562 leukemia it was 38% (inactive) and 43.1% (inactive); in the experiment with MALME-3M melanoma, 84.3% (inactive); with MDA-MB-231 breast, 67.2% (inactive); in the experiment with RXF 393 renal, 122% (inactive) and 98.1% (inactive); in the experiment with SF-268 CNS, 97.2% (inactive) and 103% (inactive). The growth in the experiment on SF-295 CNS is 93.5% (inactive) and 81.8% (inactive); in the experiment with SF-539 CNS, 99% (inactive) and 100% (inactive); in the experiment with UACC-257 melanoma it was 63.1% (inactive); in the experiment on M14 melanoma, 88% (inactive) and 84.1% (inactive).
As for `Cn1c(=O)c2[nH]c(CCCCCCCCc3nc4ccccc4[nH]3)nc2n(C)c1=O`, the growth in the experiment on DU-145 prostate was 91.2% (inactive) and 82.7% (inactive); in the experiment on K-562 leukemia, 30.9% (inactive); in the experiment on MALME-3M melanoma, 71.9% (inactive); in the experiment with MDA-MB-231 breast, 77% (inactive) and 60.9% (inactive); in the experiment with RXF 393 renal, 87.9% (inactive) and 101% (inactive); in the experiment on SF-268 CNS it was 83.5% (inactive) and 98.3% (inactive). Further, the growth in the experiment on SF-295 CNS was 34.8% (inactive) and 35.9% (inactive); with SF-539 CNS it was 78.2% (inactive) and 74.8% (inactive); in the experiment with UACC-257 melanoma, 39.7% (inactive) and 72% (inactive); in the experiment with M14 melanoma it was 80.7% (inactive) and 80.8% (inactive).
Regarding `OCCN1CCN(CCCN2c3ccccc3Sc3ccc(Cl)cc32)CC1`, the growth was 97.3% (inactive) and 95.7% (inactive) with DU-145 prostate; 13% (inactive) and 22.7% (inactive) in the experiment on K-562 leukemia; 16.5% (inactive) and 67.3% (inactive) in the experiment with MALME-3M melanoma; 12.2% (inactive) and 81.6% (inactive) in the experiment with MDA-MB-231 breast; 56.1% (inactive) and 55.3% (inactive) in the experiment on RXF 393 renal; 80.8% (inactive) and 71.9% (inactive) in the experiment on SF-268 CNS. Also, the growth with SF-295 CNS was 52.4% (inactive) and 67.9% (inactive); in the experiment with SF-539 CNS it was 80.2% (inactive) and 83.4% (inactive); in the experiment with UACC-257 melanoma, -43% (active) and -5.63% (active); in the experiment on M14 melanoma it was -76.7% (active) and 50.1% (inactive).
For the molecule `C/C(=N\NC(=O)c1ccncc1)c1ccccc1O`, the growth with DU-145 prostate was 40.8% (inactive) and 45.2% (inactive); with K-562 leukemia it was 35.6% (inactive) and 35.4% (inactive); in the experiment with MALME-3M melanoma, 65.6% (inactive) and 53.4% (inactive); with MDA-MB-231 breast, 34.9% (inactive) and 36.2% (inactive); in the experiment on RXF 393 renal it was 63.6% (inactive) and 75.4% (inactive); in the experiment on SF-268 CNS it was 37.1% (inactive) and 40.5% (inactive). The growth was 40.2% (inactive) and 39.3% (inactive) in the experiment with SF-295 CNS; 52.9% (inactive) and 30.2% (inactive) in the experiment with SF-539 CNS; 43.9% (inactive) and 25.1% (inactive) in the experiment with UACC-257 melanoma; 27.5% (inactive) and 33.5% (inactive) with M14 melanoma.
As to `O=S1(=O)CC(Br)C(Br)C1` (stereo not given), the growth with DU-145 prostate was 72.3% (inactive) and 129% (inactive); in the experiment with K-562 leukemia, 47% (inactive) and 69.7% (inactive); in the experiment with MALME-3M melanoma, 19.9% (inactive) and 53.1% (inactive); in the experiment on MDA-MB-231 breast, 88% (inactive) and 103% (inactive); in the experiment on RXF 393 renal, 40.1% (inactive) and 67.5% (inactive); with SF-268 CNS it was 109% (inactive) and 129% (inactive). Moreover, the growth is 111% (inactive) and 99.8% (inactive) with SF-295 CNS; 97.6% (inactive) and 99.1% (inactive) in the experiment with SF-539 CNS; 71.5% (inactive) and 64.7% (inactive) with UACC-257 melanoma; 73.2% (inactive) and 87.5% (inactive) in the experiment with M14 melanoma.
In the case of `S=C1SCN(Cc2ccccc2)CN1Cc1ccccc1`, the growth in the experiment on DU-145 prostate was 41.8% (inactive); with K-562 leukemia, 46.4% (inactive); in the experiment with MALME-3M melanoma, 92.1% (inactive); in the experiment with MDA-MB-231 breast, 85% (inactive); in the experiment on RXF 393 renal, 87.1% (inactive); in the experiment with SF-268 CNS, 73.5% (inactive). The growth with SF-295 CNS was 100% (inactive); in the experiment with SF-539 CNS, 91.4% (inactive); in the experiment on UACC-257 melanoma it was 95.2% (inactive).
On to `CC1(c2ccc3ccccc3c2)CCC(=O)O1` (stereo not given), for which the growth in the experiment on DU-145 prostate was 107% (inactive); in the experiment with K-562 leukemia it was 86.7% (inactive); in the experiment on MALME-3M melanoma, 96.8% (inactive); in the experiment on MDA-MB-231 breast, 111% (inactive); in the experiment with RXF 393 renal it was 104% (inactive); in the experiment with SF-268 CNS, 99.7% (inactive). Moreover, the growth in the experiment on SF-295 CNS was 107% (inactive); in the experiment with SF-539 CNS, 95.7% (inactive); with UACC-257 melanoma, 96.5% (inactive); in the experiment on M14 melanoma it was 117% (inactive).
For `CCN(CC)CCOc1ccc(/C=N/Nc2nc3c([nH]2)c(=O)n(C)c(=O)n3C)cc1`, the growth was 115% (inactive) and 108% (inactive) in the experiment on DU-145 prostate; 109% (inactive) and 103% (inactive) with K-562 leukemia; 96.6% (inactive) and 82.1% (inactive) in the experiment with MALME-3M melanoma; 103% (inactive) and 87.4% (inactive) in the experiment on MDA-MB-231 breast; 114% (inactive) and 122% (inactive) in the experiment with RXF 393 renal; 111% (inactive) and 102% (inactive) in the experiment on SF-268 CNS. Further, the growth was 113% (inactive) and 98.7% (inactive) in the experiment on SF-295 CNS; 97.2% (inactive) and 95.5% (inactive) with SF-539 CNS; 102% (inactive) and 108% (inactive) in the experiment on UACC-257 melanoma; 96.7% (inactive) and 97.6% (inactive) with M14 melanoma.
On to `CNC(=O)c1cccc(-c2ccc3c(N4CCOC[C@@H]4C)nc(N4CCOC[C@@H]4C)nc3n2)c1`, for which the growth with DU-145 prostate is 12.2% (inactive); in the experiment with K-562 leukemia, 25.3% (inactive) and 12.6% (inactive); with MALME-3M melanoma it was -32.1% (active) and -46.6% (active); with MDA-MB-231 breast, 6.14% (active) and 4.21% (active); in the experiment with RXF 393 renal it was -28.8% (active) and -33.9% (active); with SF-268 CNS it was 9.04% (active) and 13.7% (inactive). The growth is -37.4% (active) and -36.6% (active) in the experiment on SF-295 CNS; -26.5% (active) and -40.2% (active) in the experiment on SF-539 CNS; -21.2% (active) and -25.5% (active) in the experiment with UACC-257 melanoma.
Turning to `Nc1cc2c(cc1N)-c1ccccc1C2`, the growth in the experiment with DU-145 prostate was 104% (inactive) and 106% (inactive); with K-562 leukemia, 79.4% (inactive) and 87% (inactive); in the experiment on MALME-3M melanoma, 76.5% (inactive) and 103% (inactive); with MDA-MB-231 breast it was 64.7% (inactive) and 97% (inactive); in the experiment with RXF 393 renal, 88.2% (inactive) and 96.4% (inactive); in the experiment with SF-268 CNS, 86.8% (inactive) and 92.6% (inactive). Further, the growth was 156% (inactive) and 98.8% (inactive) in the experiment on SF-295 CNS; 74.9% (inactive) and 92.5% (inactive) in the experiment with SF-539 CNS; 101% (inactive) and 98.1% (inactive) in the experiment with UACC-257 melanoma; 97.1% (inactive) and 109% (inactive) in the experiment with M14 melanoma.
As for `O=C(Nc1ccc(Br)cc1)c1cc(Br)ccc1O`, the growth with DU-145 prostate is 19.9% (inactive) and 8.81% (active); with K-562 leukemia it was 9.25% (active) and -22.8% (active); in the experiment on MALME-3M melanoma, -31.4% (active) and -27.8% (active); in the experiment on MDA-MB-231 breast it was -36.1% (active) and -21.9% (active); with RXF 393 renal it was 2.31% (active) and 38.3% (inactive); in the experiment with SF-268 CNS it was 9.39% (active) and 9.12% (active). Further, the growth in the experiment on SF-295 CNS was -22.6% (active) and -16.5% (active); in the experiment on SF-539 CNS, 18.3% (inactive) and -1.29% (active); in the experiment on UACC-257 melanoma it was 14% (inactive) and 8.51% (active); in the experiment with M14 melanoma, 8.56% (active) and 8.13% (active).
In the case of `COc1ccc(-c2ncnc3c2ncn3C/C=C/CCl)cc1`, the growth was 81.8% (inactive) and 112% (inactive) with DU-145 prostate; 67.2% (inactive) and 77.5% (inactive) with K-562 leukemia; 61.8% (inactive) and 49.7% (inactive) in the experiment with MALME-3M melanoma; 88.8% (inactive) and 89.2% (inactive) with MDA-MB-231 breast; 7.94% (active) and 42.6% (inactive) in the experiment on RXF 393 renal; 87.7% (inactive) and 86.8% (inactive) in the experiment with SF-268 CNS. The growth in the experiment on SF-295 CNS was 109% (inactive) and 92.6% (inactive); in the experiment on SF-539 CNS, 75.9% (inactive) and 98.9% (inactive); in the experiment with UACC-257 melanoma, 80.5% (inactive) and 77.7% (inactive); with M14 melanoma, 70.9% (inactive) and 87% (inactive).
